IL1B secr inh: blocks inflammasome-driven IL-1 beta release. THP-1 LPS/ATP IL-1B secretion, AlphaLISA, 16 h; active compounds read low. AID 743279. 4.7% of 360,000 active. activity change, % at 57.5 µM; in the data active means activity change below about -50%; inconclusive means mostly about -30% to -49%
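Secreted IL-1B measured by AlphaLISA bead assay after 16 h compound exposure of THP-1 cells; compounds (final up to 57.5 uM) added 1 h before LPS (250 ng/mL) and ATP (1.25 mM) stimulation; lower signal means less secretion.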
Giardia killer: kills Giardia lamblia | Giardia lamblia trophozoite viability | activity change, % at 7.66 µM, hits read low | 0.15% of 340,000 active; in the data active means activity change below about -80%; inconclusive means between about -30% and that limit;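 further: parasites exposed to compound for two days anaerobically before the ATP read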
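Giardia lamblia trophozoites (100 cells/well) were incubated with compounds for 48 h at 37 deg C under anaerobic conditions. Viability was read as ATP content by one-step luminescence after 15-30 min at room temperature.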
TGFb SMAD3 inh: inhibitors of TGF-b signaling; 1.2% of 410,000 active; Potency, µM (highest dose often 46.1 µM), usual class: inhibitors; HepG2 CAGA-GFP TGF-b/SMAD3 reporter, GFP fluorescence, 18 h; TGF-beta stimulated, 500 pg/mL final; further: nearly all actives have a fitted effect of over 65% in size
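Per well, imaged GFP fluorescence of HEPG2 CAGA-GFP cells gives the signal; cells get compound, then TGF-beta (500 pg/mL final), 18 h at 37 degrees C; %Activity versus -TGF-beta and +DMSO controls.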
HepG2 viability: counter-screen for TGF-b inhibitors: cytotoxicity in HepG2 cells; HepG2 CAGA-GFP viability, ATP luminescence, 18 h; Potency, µM (titrated, usually from 46.1 µM), most hits filed as cytotoxic; 0.76% of 410,000 active; AID 588856
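HepG2 CAGA-GFP cells (1000/well, DMEM with 1% FBS) received compound, then TGF-beta at 500 pg/mL final, and were incubated 18 hours at 37 degrees C. Viability was read by CellTiter-Glo luminescence. Media-only wells were set as complete cell-killing and DMSO as no toxicity.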
HT1080-NT tox: kills 2HG-producing HT-1080-NT fibrosarcoma cells; HT-1080-NT fibrosarcoma viability, CellTiter-Glo ATP luminescence, 48 h; Potency, µM (highest dose often 46.1 µM), actives largely listed as cytotoxic; 1.6% of 360,000 active; AID 686970;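 further: NT is the 2HG producing partner of a matched IDH1 knockdown line; nearly all actives have a fitted effect of over 55% in size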
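Luminescent CellTiter-Glo readout after 48 hours of compound exposure at 37 degrees C defined viability of HT-1080-NT cells. Activity was normalized to DMSO wells and cell-free media wells; concentration-response curves were fitted and assigned curve classes.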
HT1080 IDH1KD tx: kills HT-1080 cells with IDH1 knockdown. HT-1080 IDH1 knockdown viability, ATP luminescence, 48 h. Potency, µM (series often up to 46.1 µM), most hits filed as cytotoxic. 2% of 360,000 active
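After a 2 h attachment period, IDH1KD HT-1080 cells took pin-transferred compound for 48 h at 37 °C; ATP-based luminescence after 10 min room-temperature reagent incubation reported viability.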
Numbers stand for hits. Hits are enriched below; roughly 6.5% of the tested compounds scored in any of these assays. Unless noted, the call rests on the fitted dose curve; in most records, active means well fitted curve in the direction sought with a large enough effect; inconclusive means small, poorly fitted or top-dose-only effect, or another doubt; inactive means no such curve, though single readings can be large; an effect the other way counts as inactive or inconclusive.

For OC(c1ccccc1)(c1nc(-c2ccccc2)cs1)C(F)(F)F (stereo not drawn) the results were IL1B secr inh inactive, TGFb SMAD3 inh inconclusive, HepG2 viability inactive, HT1080-NT tox 21µM and HT1080 IDH1KD tx inconclusive.
Cc1nc(-c2cccc(S(=O)(=O)N3CCC(C(=O)NCc4ccccc4)CC3)c2)no1 was read as TGFb SMAD3 inh inactive and HepG2 viability inactive.
Screening CSCCC(NC(=O)c1ccccc1Br)C(=O)NCCCn1nc(C)cc1C (stereo not drawn) returned IL1B secr inh inactive, Giardia killer inactive, TGFb SMAD3 inh inactive, HepG2 viability inactive, HT1080-NT tox inactive and HT1080 IDH1KD tx inactive.
For CCN(Cc1ccccc1)C(=O)C1CCN(Cc2ccc(SC)cc2)CC1 the results were IL1B secr inh inactive, Giardia killer inactive, TGFb SMAD3 inh inconclusive, HepG2 viability inactive, HT1080-NT tox inactive and HT1080 IDH1KD tx inactive.
`COc1ccc(NC(=O)c2cccc(S(=O)(=O)NCc3ccccc3)c2)cc1S(N)(=O)=O` gave IL1B secr inh inactive, Giardia killer inactive, TGFb SMAD3 inh inactive, HepG2 viability inactive, HT1080-NT tox inactive and HT1080 IDH1KD tx inactive.
CCCCNC(=S)N/N=C/C1=CCC2CC1C2(C)C (stereo not drawn) was read as IL1B secr inh inactive, Giardia killer inactive, TGFb SMAD3 inh 11µM, HepG2 viability inactive, HT1080-NT tox inactive and HT1080 IDH1KD tx inactive.
For Cc1cc(C)nc(/N=C(\N)Nc2ccc(C(C)C)cc2)n1 the results were IL1B secr inh -99, Giardia killer inactive, TGFb SMAD3 inh inconclusive, HepG2 viability inactive, HT1080-NT tox inconclusive and HT1080 IDH1KD tx inconclusive.
Screening CCOC(=O)c1cnc(Nc2nc3ccccc3o2)nc1C returned IL1B secr inh inactive, Giardia killer inconclusive, TGFb SMAD3 inh inactive, HepG2 viability inactive, HT1080-NT tox 2.8µM and HT1080 IDH1KD tx 3.5µM.
Cc1cc(C)c(C)c(S(=O)(=O)N2CCN(C(=O)c3ccco3)CC2)c1C was read as Giardia killer inactive, TGFb SMAD3 inh inactive, HepG2 viability inactive, HT1080-NT tox inactive and HT1080 IDH1KD tx inactive.
For CCOc1ccc(CCN2C(=S)N([C@@H](Cc3ccc(O)cc3)CN3CCCC3CN3C(=S)NC[C@@H]3Cc3ccc(O)cc3)C[C@@H]2CC(C)C)cc1 (stereo partly drawn) the results were IL1B secr inh -69.4, Giardia killer inactive, TGFb SMAD3 inh inconclusive, HepG2 viability inactive, HT1080-NT tox inactive and HT1080 IDH1KD tx inactive.
CC(C)Nc1nc(NCCOc2ccccc2)c2sccc2n1 was read as IL1B secr inh -72, TGFb SMAD3 inh inconclusive, HepG2 viability inactive, HT1080-NT tox 26µM and HT1080 IDH1KD tx 23µM.
`Cc1cc(NC(=O)CCCC(=O)N(CC(=O)NCCc2ccccc2)Cc2ccc(F)cc2)no1` gave IL1B secr inh inactive, Giardia killer inactive, TGFb SMAD3 inh inactive, HepG2 viability inactive, HT1080-NT tox inactive and HT1080 IDH1KD tx inactive.
CC(=O)c1ccc(OCc2cc(C(=O)N(C)Cc3cc(C)no3)no2)cc1 was read as IL1B secr inh inactive, Giardia killer inactive, TGFb SMAD3 inh inactive, HepG2 viability inactive, HT1080-NT tox inactive and HT1080 IDH1KD tx inactive.
For C#CCN(C[C@@H]1[C@@H](OC(=O)NCc2ccccc2)[C@@H](OC(=O)NCc2ccccc2)CN(C(=O)OC(C)C)N1C(=O)OC(C)C)S(=O)(=O)c1ccc(C)cc1 the results were IL1B secr inh -57.6, TGFb SMAD3 inh inconclusive, HepG2 viability inactive, HT1080-NT tox inactive and HT1080 IDH1KD tx inactive.
COCCn1c(SCC(=O)N2CC(=O)Nc3ccccc32)nc2ccccc2c1=O was read as IL1B secr inh inactive, Giardia killer inactive, TGFb SMAD3 inh inactive, HepG2 viability inactive, HT1080-NT tox inactive and HT1080 IDH1KD tx inactive.
Cc1nc2ccccc2n1CCN1CCOCC1 was read as IL1B secr inh inactive, Giardia killer inconclusive, TGFb SMAD3 inh inactive, HepG2 viability inactive, HT1080-NT tox inactive and HT1080 IDH1KD tx inactive.
For CCc1nc2ccc(C(=O)NCCN3CCNC3=O)cn2c1N(C)Cc1ccc(OC)cc1 the results were IL1B secr inh inactive, TGFb SMAD3 inh inactive, HepG2 viability inactive, HT1080-NT tox inactive and HT1080 IDH1KD tx inactive.

Source: PubChem BioAssay (National Center for Advancing Translational Sciences (NCATS))
